In the supplement of paper PMC8728848:
About 410 targets per protein were measured; listed, in parts, are those with the strongest signals and a random draw of the rest.

What was measured:
Assay in all cases: glycan array binding signal (z-score within array); higher = stronger binding
Conditions in all cases: glycan notation: IUPAC condensed, linker removed
[1] = molecular target: Fuc(a1-2)Gal(b1-3)GlcNAc(b1-3)Gal(b1-4)Glc
How it was run: (§1)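 Glycan array data were curated from 3228 arrays in the Consortium for Functional Glycomics database and kept only where the protein sequence was available. Glycan names were converted to IUPAC-condensed notation, and columns mapping to the same glycan were averaged. The binding signal is a within-array Z-score, averaged across arrays of the same protein sequence at different concentrations or buffers and across linkers. Negative Z-scores can be read as non-binding.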

[2] = molecular target: Fuc(a1-2)Gal(b1-3)GlcNAc(b1-3)[Gal(b1-4)GlcNAc(b1-6)]Gal(b1-4)Glc
How it was run: as §1

[3] = molecular target: Fuc(a1-2)Gal(b1-4)GlcNAc(b1-2)[Fuc(a1-2)Gal(b1-4)GlcNAc(b1-4)]Man(a1-3)[Fuc(a1-2)Gal(b1-4)GlcNAc(b1-2)Man(a1-6)]Man(b1-4)GlcNAc(b1-4)GlcNAc
How it was run: as §1

[4] = molecular target: Fuc(a1-2)Gal6S(b1-4)Glc6S
How it was run: as §1

[5] = molecular target: Fuc(a1-2)[Gal(a1-3)]Gal
How it was run: as §1

[6] = molecular target: Fuc(a1-2)[Gal(a1-3)]Gal(b1-3)GlcNAc
How it was run: as §1

[7] = molecular target: Fuc(a1-2)[GalNAc(a1-3)]Gal(b1-4)GlcNAc
How it was run: as §1

[8] = molecular target: Fuc(a1-2)[GalNAc(a1-3)]Gal(b1-4)GlcNAc(b1-3)GalNAc
How it was run: as §1

[9] = molecular target: Fuc(a1-2)[GalNAc(b1-3)]Gal
How it was run: as §1

[10] = molecular target: Fuc(a1-3)[Gal(b1-4)]GlcNAc(b1-4)Gal(b1-4)[Fuc(a1-3)]GlcNAc
How it was run: as §1

[11] = molecular target: Fuc(a1-3)[Gal(b1-4)]GlcNAc6S
How it was run: as §1

[12] = molecular target: Fuc(a1-3)[Gal3S(b1-4)]GlcNAc6S
How it was run: as §1

[13] = molecular target: Gal(a1-3)Gal(b1-3)[Fuc(a1-4)]GlcNAc(b1-2)Man(a1-3)[Gal(a1-3)Gal(b1-3)[Fuc(a1-4)]GlcNAc(b1-2)Man(a1-6)]Man(b1-4)GlcNAc(b1-4)GlcNAc
How it was run: as §1

[14] = molecular target: Gal(a1-3)Gal(b1-4)GlcNAc
How it was run: as §1

[15] = molecular target: Gal(b1-3)GlcNAc(b1-3)Gal(b1-4)[Fuc(a1-3)]GlcNAc(b1-6)[Gal(b1-3)GlcNAc(b1-3)]Gal(b1-4)Glc
How it was run: as §1

[16] = molecular target: Gal(b1-3)[Neu5Ac(b2-6)]GalNAc
How it was run: as §1

[17] = molecular target: Gal(b1-4)GlcNAc(b1-2)Man(a1-3)[Gal(b1-4)GlcNAc(b1-2)Man(a1-6)]Man(b1-4)GlcNAc(b1-4)GlcNAc
How it was run: as §1

[18] = molecular target: Gal(b1-4)GlcNAc(b1-3)Gal(b1-4)GlcNAc(b1-2)Man(a1-3)[Gal(b1-4)GlcNAc(b1-3)Gal(b1-4)GlcNAc(b1-2)Man(a1-6)]Man(b1-4)GlcNAc(b1-4)[Fuc(a1-6)]GlcNAc
How it was run: as §1

[19] = molecular target: Gal(b1-4)GlcNAc(b1-6)[Gal(b1-4)GlcNAc(b1-3)]GalNAc
How it was run: as §1

[20] = molecular target: Gal(b1-6)Gal
How it was run: as §1

[21] = molecular target: Gal3S(b1-3)GlcNAc
How it was run: as §1

[22] = molecular target: Gal3S(b1-4)Glc
How it was run: as §1

[23] = molecular target: Gal3S(b1-4)Glc6S
How it was run: as §1

[24] = molecular target: Gal3S(b1-4)GlcNAc
How it was run: as §1

[25] = molecular target: Gal3S(b1-4)GlcNAc6S
How it was run: as §1

[26] = molecular target: Gal3S(b1-4)[Fuc(a1-3)]GlcNAc6S
How it was run: as §1

[27] = molecular target: GalNAc(a1-3)Gal
How it was run: as §1

[28] = molecular target: GalNAc(b1-3)GalNAc
How it was run: as §1

[29] = molecular target: GalNAc3S(b1-4)GlcNAc
How it was run: as §1

[30] = molecular target: Glc(b1-4)Glc
How it was run: as §1

[31] = molecular target: GlcNAc(a1-4)Gal(b1-3)GlcNAc
How it was run: as §1

[32] = molecular target: GlcNAc(b1-3)Gal(b1-4)GlcNAc(b1-3)Gal(b1-4)GlcNAc(b1-3)Gal(b1-4)GlcNAc(b1-2)[GlcNAc(b1-3)Gal(b1-4)GlcNAc(b1-3)Gal(b1-4)GlcNAc(b1-3)Gal(b1-4)GlcNAc(b1-6)]Man(a1-6)[GlcNAc(b1-3)Gal(b1-4)GlcNAc(b1-3)Gal(b1-4)GlcNAc(b1-3)Gal(b1-4)GlcNAc(b1-2)Man(a1-3)]Man(b1-4)GlcNAc(b1-4)[Fuc(a1-6)]GlcNAc
How it was run: as §1

[33] = molecular target: Man(a1-2)Man(a1-2)Man(a1-6)[Man(a1-3)]Man
How it was run: as §1

[34] = molecular target: Man(a1-2)Man(a1-3)[Man(a1-6)]Man(a1-6)[Man(a1-2)Man(a1-3)]Man(b1-4)GlcNAc(b1-4)GlcNAc
How it was run: as §1

[35] = molecular target: Neu5Ac(a2-3)Gal(b1-3)GalNAc(b1-4)[Neu5Ac(a2-8)Neu5Ac(a2-3)]Gal(b1-4)Glc
How it was run: as §1

[36] = molecular target: Neu5Ac(a2-3)Gal(b1-3)GlcNAc(b1-3)Gal(b1-3)GlcNAc
How it was run: as §1

[37] = molecular target: Neu5Ac(a2-3)Gal(b1-3)[GlcNAc(b1-6)]GalNAc
How it was run: as §1

[38] = molecular target: Neu5Ac(a2-3)Gal(b1-4)GlcNAc(b1-2)Man(a1-3)[Neu5Ac(a2-3)Gal(b1-4)GlcNAc(b1-2)Man(a1-6)]Man(b1-4)GlcNAc(b1-4)GlcNAc
How it was run: as §1

[39] = molecular target: Neu5Ac(a2-3)Gal(b1-4)GlcNAc(b1-3)Gal(b1-4)GlcNAc(b1-3)Gal(b1-4)GlcNAc
How it was run: as §1

[40] = molecular target: Neu5Ac(a2-3)Gal(b1-4)GlcNAc(b1-3)Gal(b1-4)GlcNAc(b1-3)[Neu5Ac(a2-3)Gal(b1-4)GlcNAc(b1-3)Gal(b1-4)GlcNAc(b1-6)]GalNAc
How it was run: as §1

[41] = molecular target: Neu5Ac(a2-3)Gal(b1-4)[Fuc(a1-3)]GlcNAc6S
How it was run: as §1

[42] = molecular target: Neu5Ac(a2-6)Gal(b1-4)GlcNAc(b1-3)Gal(b1-4)GlcNAc(b1-3)[Neu5Ac(a2-6)Gal(b1-4)GlcNAc(b1-3)Gal(b1-4)GlcNAc(b1-6)]GalNAc
How it was run: as §1

[43] = molecular target: Neu5Ac(a2-6)GalNAc
How it was run: as §1

[44] = molecular target: Neu5Ac(a2-8)Neu5Ac(a2-3)Gal(b1-4)GlcNAc
How it was run: as §1

[45] = molecular target: Neu5Ac(a2-8)Neu5Ac(a2-8)Neu5Ac(a2-3)[GalNAc(b1-4)]Gal(b1-4)Glc
How it was run: as §1

[46] = molecular target: Neu5Gc(a2-3)Gal(b1-4)GlcNAc(b1-3)Gal(b1-4)GlcNAc(b1-2)Man(a1-3)[Neu5Gc(a2-3)Gal(b1-4)GlcNAc(b1-3)Gal(b1-4)GlcNAc(b1-2)Man(a1-6)]Man(b1-4)GlcNAc(b1-4)GlcNAc
How it was run: as §1

[47] = molecular target: Neu5Gc(a2-8)Neu5Gc(a2-3)Gal(b1-4)GlcNAc
How it was run: as §1

[48] = molecular target: Neu5Gc(a2-8)Neu5Gc(a2-3)Gal(b1-4)GlcNAc(b1-3)Gal(b1-4)GlcNAc
How it was run: as §1

B1: MAA (Maackia amurensis), P0DKL3 (protein)
chain: MATSNSKPTQVLLATFLTFFFLLLNNVNSSDELSFTINNFVPNEADLLFQGEASVSSTGVLQLTRVENGQPQKYSVGRALYAAPVRIWDNTTGSVASFSTSFTFVVKAPNPDITSDGLAFYLAPPDSQIPSGSVSKYLGLFNNSNSDSSNQIVAVELDTYFAHSYDPWDPNYRHIGIDVNGIESIKTVQWDWINGGVAFATITYLAPNKTLIASLVYPSNQTTFSVAASVDLKEILPEWVRVGFSAATGYPTEVETHDVLSWSFTSTLEANCDAATENNVHIARYTA
glycan array binding signal (z-score) [1]: -0.221 | glycan array binding signal (z-score) [2]: -0.262 | glycan array binding signal (z-score) [3]: -0.059 | glycan array binding signal (z-score) [4]: -0.191 | glycan array binding signal (z-score) [5]: -0.152 | glycan array binding signal (z-score) [6]: -0.153 | glycan array binding signal (z-score) [7]: -0.228 | glycan array binding signal (z-score) [8]: -0.128 | glycan array binding signal (z-score) [9]: -0.178 | glycan array binding signal (z-score) [10]: -0.094 | glycan array binding signal (z-score) [11]: -0.2 | glycan array binding signal (z-score) [12]: 2.89 | glycan array binding signal (z-score) [13]: 0.162 | glycan array binding signal (z-score) [14]: -0.243 | glycan array binding signal (z-score) [15]: -0.145 | glycan array binding signal (z-score) [16]: -0.219 | glycan array binding signal (z-score) [17]: -0.204 | glycan array binding signal (z-score) [18]: 0.122 | glycan array binding signal (z-score) [19]: -0.204 | glycan array binding signal (z-score) [20]: -0.212 | glycan array binding signal (z-score) [21]: 1.5 | glycan array binding signal (z-score) [22]: 5.2 | glycan array binding signal (z-score) [23]: 6.87 | glycan array binding signal (z-score) [24]: 6.25 | glycan array binding signal (z-score) [25]: 4.71 | glycan array binding signal (z-score) [26]: 7.75 | glycan array binding signal (z-score) [27]: -0.197 | glycan array binding signal (z-score) [28]: -0.186 | glycan array binding signal (z-score) [29]: 2.31 | glycan array binding signal (z-score) [30]: -0.161 | glycan array binding signal (z-score) [31]: -0.226 | glycan array binding signal (z-score) [32]: 0.282 | glycan array binding signal (z-score) [33]: -0.236 | glycan array binding signal (z-score) [34]: -0.2 | glycan array binding signal (z-score) [35]: -0.163 | glycan array binding signal (z-score) [36]: -0.173 | glycan array binding signal (z-score) [37]: -0.229 | glycan array binding signal (z-score) [38]: 1.17 | glycan array binding signal (z-score) [39]: 1.27 | glycan array binding signal (z-score) [40]: 1.22 | glycan array binding signal (z-score) [41]: -0.236 | glycan array binding signal (z-score) [42]: 0.454 | glycan array binding signal (z-score) [43]: -0.257 | glycan array binding signal (z-score) [44]: 0.479 | glycan array binding signal (z-score) [45]: -0.155 | glycan array binding signal (z-score) [46]: 2.07 | glycan array binding signal (z-score) [47]: 0.744 | glycan array binding signal (z-score) [48]: 1.13
